TRHR agonist – TRH receptor (human) agonism; P34981; TRHR cells, calcium flux fluo-8, FDSS agonist mode; activation, % at 2 µM; hit rate 0.18% among 360,000; AID 493084
Target sequence (P34981 whole entry, looked up): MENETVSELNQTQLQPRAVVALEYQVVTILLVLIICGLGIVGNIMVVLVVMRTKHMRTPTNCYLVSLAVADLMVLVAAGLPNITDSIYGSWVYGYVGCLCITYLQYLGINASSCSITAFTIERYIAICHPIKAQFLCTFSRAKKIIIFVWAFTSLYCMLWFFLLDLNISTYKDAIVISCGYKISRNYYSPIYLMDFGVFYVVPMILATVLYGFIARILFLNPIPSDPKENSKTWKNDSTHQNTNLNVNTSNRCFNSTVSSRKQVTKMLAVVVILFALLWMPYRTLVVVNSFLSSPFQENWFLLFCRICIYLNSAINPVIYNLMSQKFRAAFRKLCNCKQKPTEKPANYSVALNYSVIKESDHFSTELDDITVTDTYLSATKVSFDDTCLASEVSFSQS
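TRHR-expressing cells, plated overnight in medium with 10% serum, were loaded with fluo-8 calcium dye at room temperature. After a 10 s baseline, library compound was pin-added and calcium release was recorded kinetically (ex 480/em 530) as agonist response.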
D1 PAM – enhances dopamine response at the human D1 receptor; P21728; HEK293 TREx D1 cells, calcium flux, dopamine EC20 potentiation; potentiation, % at 10 µM; hit rate 0.036% among 360,000; in the data active = potentiation above about 30%
D1 agonist – human D1 receptor agonism. AID 504660. hit rate 1% among 360,000. HEK293 T-REx D1 cells, calcium flux, agonist mode. activation, % at 2 µM
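Agonism was scored from calcium flux recorded over 180 s (1 read/s) after pintool compound addition, following a 10-cycle baseline. Cells were inducible force-coupled HEK293 TREx D1, plated overnight at 30 C and loaded with no-wash calcium dye.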
TRHR PAM – allosterically enhances the human TRH receptor | P34981 | TRHR cells, fluo-8 calcium fluorescence, EC20 TRH enhancement | enhancement, % at 2 µM | hit rate 0.66% among 360,000 | AID 493056; in the data active = enhancement above about 30%
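TRHR-expressing cells loaded with fluo-8 calcium dye were read kinetically (ex 480/em 530) during compound addition, then stimulated with an EC20 of TRH (10 nM final). Enhancement of the Gq-mediated intracellular calcium response was scored.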
D1 antag – blocks dopamine activation of the human D1 receptor; activity change, negative = inhibition, % at 10 µM; HEK293 TREx D1 cells, calcium flux, dopamine EC80; hits give low values; P21728; hit rate 3.2% among 360,000; in the data active = activity change below about -30%
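Allosteric or orthosteric antagonism assessed as attenuation of the calcium response to EC80 dopamine, added 180 s after compound, in induced HEK293 Trex D1 cells loaded with no-wash calcium dye.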
A number is an active result; n = inactive; x = not tested or not shown. Only some compounds are listed: those with a hit (about 4.7% of all), similar ones and a draw of the others. Rule as the data show it, unless noted: active = activation above about 30%; inactive = the rest.

SMILES	TRHR agonist	D1 PAM	D1 agonist	TRHR PAM	D1 antag
CC(C)c1ccc(S(=O)(=O)c2nnn3c2nc(N2CCCC2)c2sccc23)cc1	n	n	n	n	n
CCc1ccc(C(=O)CSC2=C(C#N)C(c3ccco3)C(C(C)=O)=C(C)N2)cc1 (centres undefined)	n	n	n	n	-34
O=C(c1cc(-c2ccc(Cl)c(Cl)c2)on1)N1CCN(c2ccccc2)CC1	n	n	n	n	-31.1
CCc1ccc(NC(=O)C(C)n2nnc3sc(-c4ccccc4)cc3c2=O)cc1 (centres undefined)	n	n	n	n	n
C[C@@H](NC(=O)c1nc[nH]c1C(=O)N[C@@H](Cc1ccccc1)C(=O)OCc1ccccc1)c1ccccc1	n	n	n	n	n
CNC(=O)c1c(NC(=O)c2ccc(S(=O)(=O)N3CC(C)OC(C)C3)cc2)sc2c1CCN(C(C)C)C2 (centres undefined)	n	n	n	n	n
Cc1nn(-c2ccccc2)c(C)c1/C=C/C(=O)OCC(=O)N(C)C1CCS(=O)(=O)C1 (centres undefined)	n	n	n	n	-84
Cc1noc(C)c1S(=O)(=O)N(CC(=O)NCc1ccccc1)c1ccc(C(C)C)cc1	n	n	n	n	n
COc1ccc(NC(=O)CCCn2c(=O)c3cccn3c3ccccc32)c(OC)c1	n	n	n	n	n
Cc1ccc(C)c(N2CCN(CCCNC(=O)c3ccc4nc(N5CCCCC5)sc4c3)CC2)c1	n	n	n	n	n
COC(=O)c1ccc(C2c3c(oc4ccc(C)cc4c3=O)C(=O)N2Cc2ccc3c(c2)OCO3)cc1 (centres undefined)	n	n	n	n	n
CCN1CCN(C(=O)CS(=O)(=O)Cc2nc(-c3ccc(C)cc3)oc2C)CC1	n	n	n	n	-31
Cc1c(C(=O)Nc2ccccc2F)cnn1-c1ccccc1	n	n	n	n	n
CCn1c(COc2ccc(OC)cc2)nc2ccccc21	n	n	n	n	n
COC(=O)CSc1nc(NCc2ccccc2)nc(N(C)C)n1	n	n	n	n	-40
COc1cc2[nH]c(C(=O)NCCc3ccccc3)cc2c(OC)c1OC	n	n	n	n	n
O=C(c1ccccc1Cl)N1CCNCC1	n	n	n	n	n
COc1ccc(CCC(=O)OC(C)C(=O)c2ccc(C)cc2)cc1 (centres undefined)	n	n	n	n	-36
Cc1c(Cl)cccc1NC(=O)c1ccc2c(c1)nnn2C1CCCC1	n	n	n	n	n
Cc1nc2c(C(=O)NCCc3ccccc3)cnn2c(C)c1Cc1c(F)cccc1Cl	n	n	n	n	n
CCN1CCN(C(=O)CCCCCn2c(=O)[nH]c3cc(C(=O)OC)ccc3c2=O)CC1	n	n	n	n	n
O=C1c2ccccc2C(=O)N1CCCCSc1nnnn1-c1ccccc1	n	n	71.1	n	-30.3
Cn1c(=O)n(-c2ccc3c(c2)OCO3)c2nc(-c3ccc(Cl)cc3)nc(C(N)=O)c21	n	n	n	n	n
COCCC(=O)N1CCC(Oc2ccc(C(=O)N(C)CCCC3CCCC3)cc2)CC1	n	n	n	n	-33
O=C(Nc1cccc(Cl)c1N1CCOCC1)c1cc([N+](=O)[O-])ccc1N1CCOCC1	n	n	n	n	n
SMILES	TRHR agonist	D1 PAM	D1 agonist	TRHR PAM	D1 antag
Cc1cccn2c(Nc3ccccc3)c(-c3ccc(N4CCOCC4)cc3)nc12	n	n	n	n	-44.8
Cc1ccc(/C=C/C(=O)Nc2ccc(Oc3ccccc3)cc2)o1	n	n	n	n	-32
CN1CCN(NC(=O)c2cn(-c3ccccc3)nc2-c2cccc(Br)c2)CC1	n	n	n	n	-33
Cc1nn(-c2ccccc2)c2c1N(CCCC(=O)NCc1ccc(Cl)cc1)C(=O)CS2	n	n	n	n	-48
Cc1cccc(NC(=O)Nc2ccc3c(c2)CCC3)c1	n	n	n	n	-30.5
O=C(Nc1ccc(-c2nc3ccccc3s2)cc1)c1cc(-n2cnnc2)ccc1Cl	n	n	n	n	-41.7

Source: PubChem BioAssay
